# AmpC inh no detg – AmpC beta-lactamase inhibition without detergent. P00811. AmpC nitrocefin hydrolysis, absorbance 480 nm, 0.0001% Triton. Potency, µM (titrated, usually from 57.1 µM), for the others: top-dose activity change, negative = inhibition, most hits filed as inhibitors. actives 0.52% (n = 330,000). AID 485341;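 note: plate controls were no compound for no effect and no enzyme for full effect; nearly all actives have a fitted effect of over 20% in size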
# Target sequence (P00811 whole entry, looked up): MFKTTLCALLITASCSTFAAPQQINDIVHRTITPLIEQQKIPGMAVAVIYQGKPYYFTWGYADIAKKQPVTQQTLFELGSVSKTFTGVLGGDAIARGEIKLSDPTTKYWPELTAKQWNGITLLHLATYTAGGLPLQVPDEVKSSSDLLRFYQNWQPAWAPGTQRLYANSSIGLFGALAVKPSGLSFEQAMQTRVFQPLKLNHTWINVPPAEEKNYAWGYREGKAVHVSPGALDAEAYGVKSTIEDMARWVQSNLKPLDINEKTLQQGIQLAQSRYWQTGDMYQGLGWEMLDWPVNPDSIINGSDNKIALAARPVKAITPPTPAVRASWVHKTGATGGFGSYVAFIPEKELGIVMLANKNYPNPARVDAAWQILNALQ
#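 AmpC (5.3 nM in the dispensed reagent) in 20 mM phosphate pH 7.0 with 0.01% (detergent screen) or 0.0001% Triton X-100 was preincubated with compounds for 15 min at room temperature. Nitrocefin was then added from an 800 uM solution, and hydrolysis was followed at 480 nm.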
# VACV Venus inh – vaccinia inhibition (Venus reporter) | Vaccinia virus Venus reporter expression, fluorescence | Potency, µM (highest dose often 36.5 µM), without a hit: top-dose activity change, negative = inhibition, usual class: inhibitors | actives 0.46% (n = 330,000); calls by dose curve; tested in A549 cells; note: nearly all actives have a fitted effect of over 30% in size
# AmpC inh detg – AmpC beta-lactamase inhibition with detergent present; P00811; AmpC hydrolysis of nitrocefin, absorbance 480 nm, 0.01% Triton; Potency, µM (series often up to 114 µM), inactives show top-dose activity change, negative = inhibition, usual class: inhibitors; actives 0.041% (n = 370,000); AID 485294;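 note: 0% = no-compound wells and -100% = no-enzyme wells; nearly all actives have a fitted effect of over 25% in size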
#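 AmpC (5.3 nM in the dispensed reagent) in 20 mM phosphate pH 7.0 with 0.01% (detergent screen) or 0.0001% Triton X-100 was preincubated with compounds for 15 min at room temperature. Nitrocefin was then added from an 800 uM solution, and hydrolysis was followed at 480 nm.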
# Vaccinia mCherry – vaccinia inhibition (mCherry reporter); Vaccinia virus mCherry reporter infection, fluorescence; Potency, µM (top dose mostly 36.5 µM), without a hit: top-dose activity change, negative = inhibition, most hits filed as inhibitors; actives 0.63% (n = 310,000); AID 720579; calls by dose curve; tested in A549 cells; note: nearly all actives have a fitted effect of over 35% in size
# Numbers without * were called inactive; i = inactive; ? = inconclusive; . = no result shown; [ ] = remark or other dose. An excerpt weighted towards active compounds, which were near 1.1% of everything screened. Unless noted, calls come from the whole dose curve; as a rule, active = well fitted curve in the direction sought with a large enough effect; inconclusive = small, poorly fitted or top-dose-only effect, or another doubt; inactive = no such curve, though single readings can be large; an effect the other way counts as inactive or inconclusive. Unless noted, % is set by controls: 0 for no effect and ±100 for the full control effect; potency is the fitted concentration of half-maximal effect.
SMILES,AmpC inh no detg,VACV Venus inh,AmpC inh detg,Vaccinia mCherry
Clc1ccc(-n2cccc2CN2CCc3nnc(Cc4ccccc4)n3CC2)nc1,.,-11%,.,i
Clc1ccc(C2CC(c3ccccc3)Nc3ncnn32)cc1 (stereo not drawn),1.3µM*,-10%,?,-12%
COc1ccc(C2C3=C(Nc4ncnn42)c2ccccc2CCC3)cc1 (stereo not drawn),4%,-13%,?,-11%
COc1ccc(-c2cnc3c(NC=O)cc(-c4cc(OC)c(OC)c(OC)c4)cn23)cc1OC,.,-25%,.,-12%
C(=C\c1nc2ccccc2o1)/c1ccc2c(c1)OCO2,.,-18%,.,-17%
COc1ccc(OC)c(CN2CCC3(CCC(CNC(=O)c4ccco4)O3)CC2)c1 (stereo not drawn),.,-1%,.,-13%
C=CCC[C@H](Cc1ccc(F)cc1)C(=O)OC[C@@H](Cc1c[nH]c2ccccc12)NC(=O)[C@@H](CC=C)CC(=O)N(CCO)Cc1ccccc1,31%,11µM*,.,13µM*
Cc1ccc(NC2=CC(=O)C(=O)c3ccccc32)c(C)c1,-14%,.,-6%,.
O=c1c(O)cccc2cc(O)c(O)c(O)c12,10µM*,2%,?,-22%
Cc1ccc(-c2csc(NC(=O)CSc3nc(C)cc(=O)[nH]3)n2)cc1,14µM*,.,-8%,.
Cc1cc(-c2ccccc2)nc(N/N=C/c2ccc(O)cc2O)n1,-30%,?,0%,?
COc1cc(=O)n2c(c1C(=O)NCc1ccco1)CCN(Cc1cccc(C)n1)CC2,.,1%,.,-10%
O=C(CCl)N1c2ccccc2Sc2ccc3ccccc3c21,.,10µM*,.,?
O=C(CCCCCNC(=S)Nc1ccccc1)C[N+](=O)[O-],-38%,-12%,-3%,-12%
Clc1ccc(C(c2ccc(Cl)cc2)n2cc[n+](CC(OCc3ccc(Cl)cc3Cl)c3ccc(Cl)cc3Cl)c2)cc1 (stereo not drawn),54%,11µM*,-10%,?
CN(C)c1ccc(C(=O)N2CCCC(Cn3cc(C(=O)N4CCCC4)nn3)C2)cc1 (stereo not drawn),.,-13%,.,i
CC(C)c1nc2sc3c(SCC(=O)NCc4ccco4)ncnc3c2c2c1CCC2,30%,14µM*,-3%,.
O=C(/C=C/c1ccco1)c1ccc(NC(=O)C23CC4CC(CC(C4)C2)C3)cc1,18µM*,-3%,0%,-15%
COc1ccc(OC)c(NC(=O)c2nnn(Cc3ccc(Br)cc3F)c2N)c1,0.79µM*,-11%,?,-23%
CCCC(=O)N/C(N)=N/c1nc(C)c2cc(C)ccc2n1,-38%,?,2%,2.2µM*
CC1CCN(S(=O)(=O)c2ccc3c(c2)C(=NO)c2cc(S(=O)(=O)N4CCC(C)CC4)ccc2-3)CC1,-38%,?,?,2.8µM*
C=C1C(=O)O[C@H]2[C@H]1[C@H](OC(=O)CC(=O)O[C@@H]1C[C@@H](C)[C@@H]3C=CC(=O)[C@@]3(C)[C@H]3OC(=O)C(=C)[C@H]13)C[C@@H](C)[C@H]1C=CC(=O)[C@]12C,99%,-27%,-6%,?
CN1CCc2c(sc(NC(=O)c3ccc([N+](=O)[O-])o3)c2C(N)=O)C1,-10%,2.2µM*,-3%,?
Cc1ccc(-n2[nH]c(C)c(/C=N/c3ccccn3)c2=O)cc1,-12%,-17%,-17%,i
Cc1ccc(C(=O)Sc2cccccc2=O)cc1,-42%,1.8µM*,-3%,1µM*
SMILES,AmpC inh no detg,VACV Venus inh,AmpC inh detg,Vaccinia mCherry
CC(=O)c1ccc(NC(=O)C2CCN(S(=O)(=O)c3cccc4cccnc34)CC2)cc1,-22%,-10%,?,i
COc1ccc(OC)c2c(/C=C/c3c(C)[nH]c4ccccc34)ccnc12,.,-22%,.,13µM*
C/C(=N\NC(=S)Nc1ccc(F)cc1)c1ccc2c(c1)OCCO2,20µM*,?,-6%,-24%
COc1ccc(OC)c(C(=O)N2CCOc3ccc(C(C)(O)CN(C)C)cc3C2)c1 (stereo not drawn),.,-6%,.,-11%
Oc1c(C(Nc2nccs2)c2ccc(C(F)(F)F)cc2)ccc2cccnc12 (stereo not drawn),-56%,?,-5%,7.1µM*
Cn1cc(Cl)c(C(=O)Nc2cccc(Cl)c2Cl)n1,7.1µM*,-13%,2%,i
Oc1ccc(Cl)cc1CN1CCOc2c(O)cc(-c3nc4ccccc4s3)cc2C1,.,-10%,.,-24%
COc1nc(N)c(S(=O)(=O)c2ccccc2C)cc1C#N,0.16µM*,.,6%,.
O=C(CSc1nnc2c(n1)[nH]c1ccccc12)Nc1ccc2c(c1)OCO2,8.9µM*,.,-1%,.
CCCCCCCCCC[N+](C)(C)CC/C=C1/c2ccccc2Sc2ccc(Cl)cc21,125%,11µM*,-15%,?
O=[N+]([O-])c1ccc(Sc2nnnn2-c2ccccc2)c(Cl)c1,-25%,.,-7%,.
CC(=O)Nc1sc2c(c1-c1nc3ccccc3s1)CCN(C(C)C)C2,86%,10µM*,5%,13µM*
Clc1ccc2c(c1)C(c1ccccc1Cl)=NCc1nncn1-2,-6%,-8%,?,-7%
Brc1ccc(N/N=C(/N=Nc2nn[nH]n2)c2ccccc2)cc1,-10%,13µM*,-1%,?
COc1cccc(NC(=O)c2nc3nc(C)cc(C(F)F)n3n2)c1,45µM*,-5%,-10%,-9%
CCOc1ccc(C(=O)Nc2ccc3nc(Nc4cccc(C(F)(F)F)c4)cc(C)c3c2)cc1OCC,.,-6%,19%,3%
O=C(N/N=C/c1ccc(C(F)(F)F)cc1)c1ccncc1,-13%,-19%,0%,-15%
N#CCCN1CCN(S(=O)(=O)c2ccc(S(=O)(=O)N3CCCCCC3)cc2)CC1,-9%,1%,?,-5%
Oc1c(C(Nc2nc3ccccc3s2)c2ccco2)ccc2cccnc12 (stereo not drawn),-26%,?,-13%,2.8µM*
COc1ccc(C(=O)C(CN2CCOCC2)c2ccccc2)cc1F (stereo not drawn),0%,13µM*,1%,10µM*
CCCCC(=O)NC(c1ccc(Cl)cc1)c1ccc2cccnc2c1O (stereo not drawn),.,?,.,6.3µM*
CCN(CC)c1ccc2c(O)cc(=O)oc2c1,25µM*,-7%,?,i
C[C@@H]1C[C@@H](CC(=O)NCC2Cc3cccc(-c4ccncc4)c3O2)NC(=S)N1 (stereo partly drawn),.,-26%,.,i
c1ccc(-c2nnc(N3CCN(c4ccccn4)CC3)c3ccccc23)cc1,-32%,.,1%,.
COc1ccc(C)cc1NCc1cc(=O)oc2cc(-c3ccccc3)c(O)cc12,3.5µM*,?,-5%,-23%
COc1ccc(C(=O)/C=C/c2ccc(N3CCCCC3)c([N+](=O)[O-])c2)cc1,-29%,-4%,-3%,-8%

# Bioassay records from PubChem.
